Vaccinia Venus: inhibitors of vaccinia virus (Venus reporter). Vaccinia virus Venus reporter expression, fluorescence. Potency, µM (top dose mostly 36.5 µM), usual class: inhibitors. 330,000 compounds, 0.46% hits. AID 720580; calls by dose curve; tested in A549 cells; also: nearly all actives have a fitted effect of over 30% in size
VACV mCherry inh: inhibitors of vaccinia virus infection (mCherry reporter signal); Vaccinia virus mCherry reporter infection, fluorescence; Potency, µM (titrated, usually from 36.5 µM), hits mostly inhibitors; 310,000 compounds, 0.63% hits; AID 720579; calls by dose curve; tested in A549 cells; also: nearly all actives have a fitted effect of over 35% in size
FMDV inh: antivirals against foot and mouth disease virus | 410,000 compounds, 1.2% hits | Potency, µM (highest dose often 57.9 µM), hits mostly inhibitors | FMDV antiviral cell-based qHTS | AID 1159524; calls by dose curve; tested in HEK293T cells; also: read-out not given here; nearly all actives have a fitted effect of over 45% in size
LASV entry inh: blocks Lassa virus binding to or entry into cells; Lassa virus pseudotype entry inhibition, cell reporter; Potency, µM (top dose mostly 37.9 µM), hits mostly inhibitors; 300,000 compounds, 1.2% hits; calls by dose curve; tested in HEK293 cells; also: nearly all actives have a fitted effect of over 50% in size
MARV entry inh: Marburg virus entry inhibition; AID 540276; 300,000 compounds, 1.8% hits; Marburg virus pseudotyped entry inhibition, cell reporter; Potency, µM (highest dose often 37.8 µM), hits mostly inhibitors; calls by dose curve; tested in HEK293 cells
Sm TGR inh: inhibitors of Schistosoma mansoni thioredoxin glutathione reductase. Q962Y6. 360,000 compounds, 3% hits. purified TGR, DTNB reduction, TNB absorbance 405 nm. Potency, µM (series often up to 114 µM), most hits filed as inhibitors. AID 485364; active = well fitted inhibition curve with a large enough effect; inconclusive = small, poorly fitted or top-dose-only effect; inactive = no such curve, though single readings can be large or run the other way; also: nearly all actives have a fitted effect of over 60% in size
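Kinetic colorimetric format: TGR-catalysed, NADPH-driven DTNB reduction monitored via TNB absorbance. Enzyme dispensed at 20 nM; compound exposure 15 min at room temperature before reaction start.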
Each line names hits and unclear results; the compound was inactive in the other large screens. Hits are enriched below; roughly 5.4% of the tested compounds scored in any of these assays.

Fc1ccc(-c2cc(-c3ccc(F)cc3)c3c(n2)-c2cc(F)ccc2OC3)cc1	none
CCOc1cc(/C=C2/C(=O)NC(=O)N(c3ccc(CC)cc3)C2=O)ccc1OC(=O)c1cccs1	Sm TGR inh 35µM
CCOC(=O)c1c(C)n(-c2ccccc2)c2ccc(OC(=O)c3cccc(Cl)c3)cc12	none (no result: MARV entry inh)
COc1cc(=O)n2c(c1C(=O)N(C)Cc1nccs1)CCN(Cc1ccc(F)c(F)c1)CC2	none (no result: LASV entry inh, MARV entry inh, Sm TGR inh)
COc1ccc2cc(Br)ccc2c1CC(=O)NC1CC(C)(C)NC(C)(C)C1	LASV entry inh inconclusive, MARV entry inh 18µM (no result: Vaccinia Venus, VACV mCherry inh)
Cc1cccc(-c2nc3cc(NC(=O)C4CCCO4)ccc3o2)c1 (configuration not stated)	LASV entry inh 7.9µM, MARV entry inh 7.1µM
Oc1ccc(/C=N/Nc2nc(N3CCCCCC3)nc(N3CCCCCC3)n2)c(O)c1	VACV mCherry inh inconclusive, FMDV inh inconclusive, LASV entry inh inconclusive, MARV entry inh inconclusive
CCN1CCCC1CNC(=O)c1ccc(Sc2ccc(F)cc2)c([N+](=O)[O-])c1 (configuration not stated)	MARV entry inh 6.3µM (no result: LASV entry inh)
COc1ccccc1CNC(=O)COC(=O)Cc1c[nH]c2ccccc12	none
CCOc1ccccc1C(=O)N1CC(=O)Nc2ccc(Cl)cc2C1c1ccccc1 (configuration not stated)	none
Cc1cccc(C(=O)Nc2ccc(N3CCN(c4ccc(C(F)(F)F)cn4)CC3)nc2)c1	none
Cc1ccccc1S(=O)(=O)Nc1nc2ccccc2nc1Cl	none
Cc1cc(C(=O)N2CCN(c3cccc(C)c3C)CC2)c2c(C)nn(-c3ccccc3)c2n1	none (no result: MARV entry inh)
CCCOC(=O)C1=C(C)CS[C@@H]2[C@H](NC(=O)COc3ccccc3)C(=O)N12	Vaccinia Venus inconclusive (no result: FMDV inh, LASV entry inh, MARV entry inh, Sm TGR inh)
CCOC(=O)c1c(-c2ccc(C)o2)csc1NC(=O)CSc1nncs1	LASV entry inh inconclusive, Sm TGR inh 4.5µM (no result: FMDV inh)
COc1cccc(N2C(=O)/C(=C/c3ccc(C)o3)C(=O)NC2=S)c1	FMDV inh 17.8µM, Sm TGR inh 1.78µM (no result: Vaccinia Venus, VACV mCherry inh, LASV entry inh, MARV entry inh)
Cc1ccc(CN2CCC(Oc3cccc(C(=O)NCc4cccnc4)c3)CC2)o1	Sm TGR inh 31.6µM (no result: Vaccinia Venus, VACV mCherry inh, LASV entry inh, MARV entry inh)
CC(C)OC(=O)c1ccccc1C(=O)c1ccc(N)c([N+](=O)[O-])c1	none (no result: Sm TGR inh)
CCC(=O)Nc1c2c(nn1-c1ccccc1)CSC2	Sm TGR inh 50µM (no result: Vaccinia Venus, VACV mCherry inh, LASV entry inh, MARV entry inh)
O=C(NC1CCCCCC1)C1c2ccccc2C(=O)N1Cc1ccco1 (configuration not stated)	Sm TGR inh 50µM (no result: Vaccinia Venus, VACV mCherry inh)
O=C(COC(=O)c1ccccc1C(=O)c1ccc(Cl)c([N+](=O)[O-])c1)NC1CC1	Vaccinia Venus 10µM, VACV mCherry inh inconclusive, FMDV inh 20µM, LASV entry inh inconclusive, MARV entry inh inconclusive, Sm TGR inh 22.4µM
C=CCC(CC=C)(CNC(=O)C(=O)Nc1cccc(C(F)(F)F)c1)c1ccccc1	none
O=C(Nc1nc2n(n1)C(c1ccc(F)cc1)C=C(c1ccc(Cl)cc1)N2)c1ccc([N+](=O)[O-])cc1 (configuration not stated)	LASV entry inh inconclusive, MARV entry inh 2.82µM
O=C(Nc1cccc(Cl)c1)Nc1cccc(C(=O)O)c1	FMDV inh 14.1µM, LASV entry inh inconclusive, MARV entry inh inconclusive
Cc1ccc(S(=O)(=O)NCC(=O)N/N=C/c2ccc(Cl)cc2Cl)cc1	none
COc1cc(/C=C/CN2CCC(CO)(CC3CCCCO3)CC2)ccc1O (configuration not stated)	MARV entry inh inconclusive, Sm TGR inh 12.6µM
CC(=O)Nc1ccc(C(=O)N2CCCC(c3nc(SCc4ccccn4)ncc3C)C2)cc1 (configuration not stated)	none (no result: LASV entry inh, MARV entry inh, Sm TGR inh)
CCNC(=O)c1ccc(C2SCC(=O)N2CCc2ccccc2)cc1 (configuration not stated)	LASV entry inh inconclusive
CC1=C(O)C(=O)C=C2C1=CC=C1[C@]2(C)CC[C@@]2(C)C3C[C@](C)(C(=O)O)CC[C@@]3(C)CC[C@@]12C (some centres not stated)	Vaccinia Venus 11µM, VACV mCherry inh 14µM, FMDV inh 4µM (no result: LASV entry inh, MARV entry inh, Sm TGR inh)
COc1ccc(C[C@H]2c3cc(O)c(OC)cc3CC[N+]2(C)[O-])cc1O (some centres not stated)	Sm TGR inh 18µM (no result: LASV entry inh, MARV entry inh)
Oc1ccc(-c2nc3ccccc3s2)c(O)c1	MARV entry inh inconclusive
OCC1(Cc2ccccc2)CCN(Cc2ccc(-c3ccco3)cc2)CC1	FMDV inh inconclusive, Sm TGR inh 32µM (no result: Vaccinia Venus, VACV mCherry inh, LASV entry inh, MARV entry inh)
CC1CCC(NC(=O)c2ccc3c(c2)N(Cc2ccccc2F)C(=O)c2ccccc2S3)CC1 (configuration not stated)	LASV entry inh inconclusive (no result: MARV entry inh)
CCc1cccc(C)c1NC(=O)CSc1nnc(CC)n2c1cc1occc12	FMDV inh 22.4µM (no result: MARV entry inh)
O=C(Nc1cccc(-c2cccc(Cl)c2)c1)C1CCN(Cc2ccccn2)CC1	VACV mCherry inh inconclusive, LASV entry inh 10µM, MARV entry inh inconclusive, Sm TGR inh inconclusive
CC(C)[C@H]1C(=O)O[C@H](C(C)C)C(=O)N(C)[C@@H](C(C)C)C(=O)O[C@H](C(C)C)C(=O)N(C)[C@@H](C(C)C)C(=O)O[C@H](C(C)C)C(=O)N1C	Vaccinia Venus inconclusive, VACV mCherry inh inconclusive, FMDV inh 11.2µM (no result: LASV entry inh, MARV entry inh)
Cc1ncc2c(c1CNC(=O)c1ccc3c(c1)OCO3)CCN(C(=O)c1scc3c1CCCC3)C2	none (no result: LASV entry inh, MARV entry inh, Sm TGR inh)
O=C(C1=C(O)C(=O)N(CCN2CCOCC2)C1c1ccco1)c1cc2ccccc2o1 (configuration not stated)	Sm TGR inh 22.4µM (no result: Vaccinia Venus, VACV mCherry inh, LASV entry inh, MARV entry inh)
CCCCCN=c1ccn(Cc2ccccc2)c2ccccc12	FMDV inh 39.8µM (no result: Vaccinia Venus, VACV mCherry inh, LASV entry inh, MARV entry inh, Sm TGR inh)
Cc1ccc(NC(=O)c2nnn(Cc3cccc(C(F)(F)F)c3)c2N)c(C)c1	LASV entry inh inconclusive
CCOC(=O)C1=C(c2ccccc2)NC(SCC(=O)Nc2ccccc2C)=C(C#N)[C@@H]1c1ccco1	MARV entry inh 23µM (no result: Vaccinia Venus, VACV mCherry inh, FMDV inh, LASV entry inh, Sm TGR inh)
Cc1ccc(NC(=O)COc2ccccc2)cc1S(=O)(=O)N1CCCCCC1	FMDV inh 28µM, LASV entry inh inconclusive, MARV entry inh inconclusive
CC(=O)Nc1ccc(NC(=O)CSc2ccc(-c3ccco3)nn2)cc1	Sm TGR inh 8.91µM
O=c1cc(O)cc(/C=C\c2ccc(O)c(O)c2)o1	none (no result: Vaccinia Venus, VACV mCherry inh, FMDV inh, LASV entry inh, Sm TGR inh)
Cc1ccc(Nc2c(-c3ccccn3)nc3cccc(C)n23)cc1	VACV mCherry inh 13µM, FMDV inh inconclusive (no result: LASV entry inh, MARV entry inh)
O=C(/C=C/c1ccccc1)c1ccccc1	FMDV inh inconclusive, Sm TGR inh inconclusive
Cc1ccccc1-n1c(C)cc(/C=C(\C#N)C(=O)NCC2CCCO2)c1C (configuration not stated)	LASV entry inh 15µM
Cc1ccc(CN(C(=O)c2ccccc2F)c2ccccn2)o1	Sm TGR inh 45µM

Assay outcomes: PubChem BioAssay, National Center for Advancing Translational Sciences (NCATS)
